Assay results reported in PubChem BioAssay (NCATS).
Results filed as inconclusive are left out. Activity calls are given as the source filed them. Calls follow the shape of the dose curve; as a rule, active = well fitted curve in the direction sought with a large enough effect; inconclusive = small, poorly fitted or top-dose-only effect, or another doubt; inactive = no such curve, though single readings can be large; an effect the other way counts as inactive or inconclusive.

Tests used:
[1] = OV-KATE Cancer Cell Toxicity qHTS against the NCATS CANVASS Library (AID 1347345)
How it was run: (§1)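 Step one: seed 1000 cells per well. Step two: incubate 4 h. Step three: add test compounds in 11 concentrations. Step four: culture 72 h, then add CellTiter-Glo and record luminescence after 15min.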

[2] = HPAF-II Cancer Cell Toxicity qHTS against the NCATS CANVASS Library (AID 1347346); also: series mostly up to about 38 µM; nearly all actives have a fitted effect of over 55% in size
How it was run: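 Using 1000 HPAF-II cells per well, we titrated compounds over 11 concentrations for 72 h at 37 degrees C/5% CO2, with bortezomib as control. Cell survival was quantified by CellTiter-Glo luminescence.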

[3] = U-118MG Cancer Cell Toxicity qHTS against the NCATS CANVASS Library (AID 1347351)
How it was run: as §1

[4] = HEK293 18hr Apoptosis Induction qHTS against the NCATS CANVASS Library (AID 1347357)
How it was run: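 Cells seeded at 500/well in DMEM + 10% FBS. Compounds pinned, 11 concentrations. 18 h, 37 degrees C/5% CO2. Caspase-Glo 3/7 added, 15 min RT dark, luminescence read.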

[5] = HPAF-II 12hr Apoptosis Induction qHTS against the NCATS CANVASS Library (AID 1347358)
How it was run: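 Twelve-hour compound exposure of HPAF-II cells in DMEM with 10% FBS, then luminescent Caspase-Glo 3/7 detection after 15 min at room temperature; doxorubicin control.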

[6] = HEK293 24hr Apoptosis Induction qHTS against the NCATS CANVASS Library (AID 1347359)
How it was run: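 Caspase-3/7 activation measured as luminescence from the DEVD-based Caspase-Glo reagent, 15 min at room temperature, following 24-hour compound treatment of HEK293 cells.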

[7] = HEK293 12hr Apoptosis Induction qHTS against the NCATS CANVASS Library (AID 1347361)
How it was run: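 Cells are seeded, dosed with an 11-point compound series and incubated 12 hours. Caspase-3/7 activity is detected by luminescent DEVD-substrate reagent after 15 minutes at room temperature.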

[8] = target: Luciferin 4-monooxygenase (Photinus pyralis) (UniProt P08659); experiment: Firefly luciferase counterscreen qHTS: Assay Interference Panel against the NCATS CANVASS Library (AID 1347363); also: series mostly up to about 57 µM
How it was run: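 Luminescence inhibition readout: compounds (11-point qHTS) sat 15 min at room temperature with substrate mix (0.013 mM luciferin and ATP), then firefly luciferase was added and signal read 5 min later.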

[9] = KB-3-1 Cancer Cell Toxicity qHTS against the NCATS CANVASS Library (AID 1347366); also: nearly all actives have a fitted effect of over 75% in size
How it was run: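 Luminescence from CellTiter-Glo (10 min, room temperature) measured KB-3-1 viability after 72 hr compound exposure at 37C. Cells were seeded at 500/well and tested in an 11-point series.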

[10] = MCF7 Cancer Cell Toxicity qHTS against the NCATS CANVASS Library (AID 1347369)
How it was run: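 Cells seeded at 500/well, then compound pinned. Plates incubated 72 hr at 37C, 5% CO2. CellTiterGlo added; luminescence read.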

[11] = J3T Cancer Cell Toxicity qHTS against the NCATS CANVASS Library (AID 1347371)
How it was run: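 ATP-based cytotoxicity in canine J3T cells: 72 hr exposure at 37C, 11-point titration, CellTiterGlo luminescent detection.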

[12] = target: Nuclear receptor subfamily 1 group I member 3 (Homo sapiens) (UniProt Q14994); experiment: qHTS for Constitutive Androstane Receptor (CAR) Antagonist screened against the NCATS CANVASS Library (AID 1347372);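 also: cells stimulated with 50 nM CITCO agonist so inhibition reflects antagonism; series mostly up to about 46 µM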
How it was run: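 Antagonist mode: compound added alongside 50 nM CITCO to HepG2-hCAR-CYP2B6 reporter cells, 24hr at 37C. Viability by CellTiter-Fluor fluorescence, then CAR-driven luciferase by ONE-Glo luminescence.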

[13] = target: Nuclear receptor subfamily 1 group I member 3 (Homo sapiens) (UniProt Q14994); experiment: qHTS for Constitutive Androstane Receptor (CAR) Agonist screened against the NCATS CANVASS Library (AID 1347373);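 also: every well also contained 1.5 µM PK11195 alongside the test compound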
How it was run: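 In an 11-point concentration series, compounds were incubated 24hr with HepG2 cells carrying hCAR and a CYP2B6-2.2kb reporter, with PK11195 at 1.5uM final. A CellTiter-Fluor viability read preceded the ONE-Glo luminescence read.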

[14] = qHTS for Hypoxia signaling pathway (HIF-1) agonists against the NCATS CANVASS Library (AID 1347375)
How it was run: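 An HRE-beta-lactamase ME-180 line is exposed for 17 h to an 11-point compound series, then read by CCF4-AM FRET. Cytotoxicity is measured in parallel in the same wells with CellTiter-Glo, and autofluorescence is checked separately.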

[15] = 10-beta competent E. coli microbial cell viability qHTS against the NCATS CANVASS Library (AID 1347376); also: series mostly up to about 46 µM
How it was run: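 Overnight 37C exposure of 10-beta E. coli (0.2 OD) to an 11-point concentration series; ATP-based luminescence after 20 min room-temperature reagent incubation; daunomycin as control.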

[16] = qHTS for H2AX Agonists against the NCATS CANVASS Library (AID 1347378);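 also: phospho-H2AX S139 level in CHO-K1 lysates by TR-FRET emission ratio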
How it was run: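 CHO-K1, 1000 cells/well, o/n 37C; cpd several conc, 3 hr 37C, 0.76% DMSO; lyse 30 min RT; cryptate anti-pH2AX(S139) + d2 anti-H2AX, 24 hr RT; HTRF 665/620.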

[17] = Inflammasome Signaling qHTS Counterscreen: IL-1-beta AlphaLISA counterscreen against the NCATS CANVASS Library (AID 1347381);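 also: cell-free check with purified IL-1β in medium and no THP-1 cells; series mostly up to about 57 µM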
How it was run: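 Here, no cellular stimulation occurs; compounds in an 11-point series meet 4 pg purified IL-1-beta directly. Bead-based AlphaLISA detection follows (1 h acceptor/antibody, then 30 min donor, dark, room temperature), with excitation at 680 nm.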

[18] = Cytotoxicity qHTS for assessment of Hepg2 cells membrane integrity screened against the NCATS CANVASS Library (AID 1347387)
How it was run: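 Membrane damage in HepG2 monolayers was estimated from released LDH, measured with CytoTox-ONE (ex 560/em 590 nm), after 5 hr treatment across 0.59 nM - 46 uM final.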

[19] = qHTS for inhibitors of Wild type Zika virus screened against the NCATS CANVASS Library (AID 1347396);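 also: ATP luminescence of surviving cells so rescue from viral cell killing; series mostly up to about 46 µM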
How it was run: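 Using ATP-based luminescence (CellTiter Glo), this screen scores rescue of Vero 766 cells from wild-type Zika killing at 72 h post-infection. Compounds are tested in a concentration series.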

[20] = Viability qHTS for inhibitors of the SERCaMP assay screened against the NCATS CANVASS Library (AID 1347400); also: series mostly up to about 92 µM; nearly all actives have a fitted effect of over 70% in size
How it was run: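 Measures loss of viability in SERCaMP reporter SH-SY5Y cells treated for 48 h with compounds; luminescent ATP detection by CellTiter-Glo.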

Measured: Potency

Chain of Luciferin 4-monooxygenase (Photinus pyralis) (P08659 whole entry, looked up): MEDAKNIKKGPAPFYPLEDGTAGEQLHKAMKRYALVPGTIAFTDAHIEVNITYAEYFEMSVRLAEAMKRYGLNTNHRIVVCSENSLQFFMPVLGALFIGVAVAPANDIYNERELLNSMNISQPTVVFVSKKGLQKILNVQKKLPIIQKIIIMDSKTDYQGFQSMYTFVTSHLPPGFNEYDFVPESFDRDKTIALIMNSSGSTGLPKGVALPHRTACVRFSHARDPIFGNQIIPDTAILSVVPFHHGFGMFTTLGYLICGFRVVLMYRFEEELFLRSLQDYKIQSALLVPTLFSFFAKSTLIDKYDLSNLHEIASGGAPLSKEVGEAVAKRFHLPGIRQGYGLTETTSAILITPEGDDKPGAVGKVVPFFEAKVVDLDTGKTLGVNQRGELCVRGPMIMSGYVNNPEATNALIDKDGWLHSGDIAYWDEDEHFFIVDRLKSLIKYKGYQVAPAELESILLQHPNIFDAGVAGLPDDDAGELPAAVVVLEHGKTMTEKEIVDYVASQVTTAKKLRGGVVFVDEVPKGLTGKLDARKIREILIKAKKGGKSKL
Chain of Nuclear receptor subfamily 1 group I member 3 (Homo sapiens) (Q14994 whole entry, looked up): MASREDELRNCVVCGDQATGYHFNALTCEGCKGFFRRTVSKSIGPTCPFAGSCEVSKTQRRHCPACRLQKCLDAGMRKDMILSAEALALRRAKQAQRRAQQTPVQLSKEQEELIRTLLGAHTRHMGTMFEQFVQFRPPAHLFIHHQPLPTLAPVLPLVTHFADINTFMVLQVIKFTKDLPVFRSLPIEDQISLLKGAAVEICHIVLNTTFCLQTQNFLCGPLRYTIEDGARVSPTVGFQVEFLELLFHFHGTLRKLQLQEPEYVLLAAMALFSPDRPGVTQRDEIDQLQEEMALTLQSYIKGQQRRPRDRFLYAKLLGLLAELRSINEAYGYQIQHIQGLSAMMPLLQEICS

COc1ccc2cc(NC(=O)C3=NO[C@H]4[C@H](O)C=C[C@@H](Cl)[C@@]4(O)C3)c(=O)oc2c1OC
inactive: all assays above

C[C@@H]1O[C@@H](O[C@@H]2[C@@H](O)[C@H](O[C@@H]3[C@@H](O)[C@@H](O)C(O[C@H]4[C@H](OC(=O)[C@]56CCC(C)(C)C[C@H]5C5=CCC7[C@@]8(C)C[C@H](O)[C@H](O[C@@H]9C[C@H](CO)[C@@H](O)[C@H](O)[C@H]9O)[C@@](C)(CO)C8[C@H](O)C[C@@]7(C)[C@]5(C)CC6)OC[C@H](O)[C@@H]4O)O[C@H]3C)OC[C@H]2O)[C@H](O)[C@H](O)[C@H]1O (some centres undefined)
inactive: all assays above

C[C@@]12C[C@@H](C[C@H]3C(=O)O[C@@H](c4ccoc4)[C@H](OC(=O)c4ccccc4)[C@@H]31)OC2=O
inactive: all assays above

C/C=C1/CC[C@@H]2c3[nH]c4ccccc4c3CCN2C1
inactive: all assays above

O=C1C[C@@H](c2ccc(O)c(-c3c(O)cc(O)c4c3O[C@H](c3ccc(O)cc3)CC4=O)c2)Oc2cc(O)cc(O)c21
inactive: all assays above

Oc1ccc([C@H]2Oc3ccc(/C=C/c4cc(O)cc(O)c4)cc3C2c2cc(O)cc(O)c2)cc1 (some centres undefined)
inactive: all assays above

C=C1[C@H]2CC[C@@]3(C=CC(=O)[C@@](C)(CCC(=O)Nc4c(O)ccc(C(=O)O)c4O)C3C2)[C@H]1O (some centres undefined)
inactive: all assays above

C/C(=C\[C@H](C)C(=O)CCCC1CC(=O)NC(=O)C1)C(O)[C@@H](C)[C@H](O)C/C=C/CC/C=C/C(=O)O (some centres undefined)
inactive: all assays above

CC12C[C@]3(O)O[C@@H](O1)[C@]1(COC(=O)c4ccccc4)[C@@H]3CC21OC1OC(CO)C(O)C(O)C1O (some centres undefined)
inactive: all assays above

CC1(C)CCC[C@]2(C)[C@@H]1CC[C@@]13C[C@@H](CC[C@H]12)C(C)(O)C3 (some centres undefined)
inactive: all assays above

CC1C(=O)C23CCC1C[C@]21O[C@@H]2C(C)(C)C=CC(=O)[C@@]23COC1=O (some centres undefined)
inactive: all assays above

O=C1c2c(O)cc(O)cc2O[C@@H](c2ccc(O)cc2)[C@@H]1c1c(O)cc(O)c2c(=O)cc(-c3ccc(O)c(O)c3)oc12
not listed: [15]
inactive: all other assays above
